# In the library only some 21% were active in any assay of this set; here they are far more common.
# DT40 TDP1 no CPT: qHTS for Inhibitors of human tyrosyl-DNA phosphodiesterase 1 (TDP1): qHTS in cells in absence of CPT; DT40 Tdp1-/- hTDP1 cells, no CPT, ATP luminescence, 48 h; Potency, µM (doses to about 46.2 µM), most hits filed as inhibitors; 420,000 tested, 15% active; also: nearly all actives have a fitted effect of over 55% in size
#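 Growth of hTDP1-complemented DT40 Tdp1-knockout cells is measured by ATP luminescence after at least 48 hr compound exposure at 37 °C, with DMSO substituting for the 20 nM CPT used in the parallel screen.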
# DRD3 antagonist: blocks the human D3 dopamine receptor; D3R cells, DiscoveRx beta-arrestin luminescence, antagonist mode; hits give low values; 360,000 tested, 2.5% active; max response, negative = inhibition, %; P35462; in the data active = max response below about -50%; inconclusive = no clear call, values can overlap the other calls
# Target sequence (P35462 whole entry, looked up): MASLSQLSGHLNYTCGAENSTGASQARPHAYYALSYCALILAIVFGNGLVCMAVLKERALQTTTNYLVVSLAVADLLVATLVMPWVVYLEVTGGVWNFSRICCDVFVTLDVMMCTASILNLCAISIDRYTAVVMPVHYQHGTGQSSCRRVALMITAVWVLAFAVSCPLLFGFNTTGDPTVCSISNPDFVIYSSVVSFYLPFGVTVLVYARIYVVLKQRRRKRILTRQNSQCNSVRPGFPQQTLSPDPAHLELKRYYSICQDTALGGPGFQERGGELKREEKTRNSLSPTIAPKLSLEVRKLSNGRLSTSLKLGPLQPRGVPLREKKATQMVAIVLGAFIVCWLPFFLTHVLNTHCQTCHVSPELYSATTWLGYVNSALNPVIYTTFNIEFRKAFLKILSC
#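 Cells expressing the human receptor were seeded at 1500 cells/well, incubated overnight at 37 degrees C in 5% CO2, then exposed to library compounds with dopamine controls for 90 minutes at 37 degrees C before luminescent detection.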
# DRD3 agonist: agonists of human D3 dopamine receptor; 410,000 tested, 0.58% active; P35462; max activation, %; D3R DiscoveRx beta-arrestin cells, luminescence, 90 min; in the data active = max activation above about 30%
#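 Agonist-mode cell screen: cells plated at 1500/well and incubated overnight at 37 °C, then exposed to library compounds for 90 min at 37 °C. Detection reagent was added for 30–60 min at room temperature, and luminescence was read.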
# ClpP mod: qHTS Assay for Activators of ClpP | 340,000 tested, 1.9% active | Potency, µM (doses to about 57.5 µM) | purified B. subtilis ClpP, FRET peptide cleavage, 20 min | AID 651965, 2013 | ATP-dependent Clp protease proteolytic subunit (Bacillus subtilis (strain 168)), P80244; active = well fitted falling curve with a large enough effect; inconclusive = small, poorly fitted or top-dose-only effect; inactive = no such curve, though single readings can be large or run the other way; also: the source files actives as falling curves though it sought activators and does not explain the sign; nearly all actives have a fitted effect of over 65% in size
# Target sequence (P80244 whole entry, looked up): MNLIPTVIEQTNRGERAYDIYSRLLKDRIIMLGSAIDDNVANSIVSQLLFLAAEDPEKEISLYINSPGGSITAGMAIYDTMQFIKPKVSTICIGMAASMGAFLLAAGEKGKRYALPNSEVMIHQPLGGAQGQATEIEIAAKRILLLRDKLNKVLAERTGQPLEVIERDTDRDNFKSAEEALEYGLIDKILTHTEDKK
#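 Buffer: 100 mM Tris/HCl pH8, 100 mM KCl, 0.05% low protease BSA, 2.5% glycerol, 0.01% Tween-20. ClpP 10 microg/mL final; 20 min RT; delta FRET normalized to ADEP and DMSO controls.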
# TDP1 cell CPT: growth inhibition of DT40 Tdp1-/-;hTDP1 cells with camptothecin (screen for TDP1 inhibitors). chicken DT40 Tdp1-/-;hTDP1 cells + 20 nM CPT, ATP luminescence, 48 h. 420,000 tested, 12% active. Potency, µM (titrated, usually from 46.2 µM), most hits filed as inhibitors. AID 686979; also: nearly all actives have a fitted effect of over 55% in size
#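 Cell growth measured by CellTiter-Glo luminescence after a minimum 48 h, 37 C compound exposure with 20 nM CPT in Tdp1-knockout DT40 cells stably expressing hTDP1, seeded 400/well; qHTS titration format.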
# IL-1B inflam inh: inflammasome signaling inhibition, IL-1 beta readout; AID 743279; THP-1 LPS/ATP IL-1B secretion, AlphaLISA, 16 h; hits give low values; 360,000 tested, 4.7% active; activity change, % at 57.5 µM; in the data active = activity change below about -50%; inconclusive = mostly about -30% to -49%
#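 Secreted IL-1B measured by AlphaLISA bead assay after 16 h compound exposure of THP-1 cells; compounds (final up to 57.5 uM) added 1 h before LPS (250 ng/mL) and ATP (1.25 mM) stimulation; lower signal means less secretion.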
# Hits are given with their value; . = inactive; ? = inconclusive; / = no result given; ! = repeats disagree. Unless noted, calls follow the shape of the dose curve; as a rule, active = well fitted inhibition curve with a large enough effect; inconclusive = small, poorly fitted or top-dose-only effect; inactive = flat fitted curve, though single readings scatter.
SMILES,DT40 TDP1 no CPT,DRD3 antagonist,DRD3 agonist,ClpP mod,TDP1 cell CPT,IL-1B inflam inh
Cc1nc2ccccc2c2c(N)cccc12,.,.,.,/,.,.
COc1ccc(C(=O)NC(C)C2CC3CCC2C3)c(OC)c1 (configuration not stated),21µM,.,.,.,23µM,.
COc1ccc(C2Nc3ccccc3C(=O)N2Cc2ccco2)cc1COc1ccccc1F (configuration not stated),?,.,.,14µM,?,-69
C=CCc1cc(Cl)ccc1OCCCn1ccnc1,21µM,.,.,.,?,.
CC1(OC(=O)CCc2ccccc2)C(=O)C=C2C=C(c3ccc(C#N)cc3)N(CCN3CCOCC3)C=C2C1=O (configuration not stated),.,.,.,.,.,.
O=C(Nc1cccc(F)c1)NC1CCN(Cc2ccccc2)CC1,?,-82,.,.,.,.
COc1c(C(=O)Nc2ccc(Cc3ccncc3)cc2)ccc2ccccc12,23µM,.,34,?,?,.
CCOc1cc(OCC)nc(S(C)(=O)=O)n1,15µM,.,.,.,21µM,.
CCCCOc1ccc(CNC(=O)Cc2ccc(NC(=O)N3CCSc4ncccc43)cc2)cc1,?,/,.,?,?,/
COc1cc2nc(C3CC3)n(NC(=O)c3ccc(Cl)cc3)c(=O)c2cc1OC,23µM,.,.,.,?,.
COc1ccc(Cn2nnnc2C(c2ccccc2)N2CCN(C3CCCC3)CC2)cc1 (configuration not stated),?,.,.,.,?,.
CC(=O)N1CCCc2cc(S(=O)(=O)N(C)CC(=O)Nc3ccccc3)ccc21,?,.,.,.,?,.
COc1ccc(CN=C(N)N=C(N)N)cc1Cl,21µM,.,.,/,?,.
COc1ccc(C2CC(c3ccc(Br)cc3)=NN2C(=O)CSC2=NCCS2)cc1 (configuration not stated),16µM,.,.,.,16µM,-65
CCOC(=O)c1ccc(S(=O)(=O)N2CCC(C(=O)NCC3COc4ccccc4O3)CC2)cc1 (configuration not stated),23µM,?,.,.,21µM,.
Cc1cc(C(=O)OCc2nnc(-c3ccccc3)o2)c(C)n1-c1ccccc1,20.6µM,?,.,.,18.4µM,.
Cc1c(Cl)ccc(S(=O)(=O)N2CCN(C)CC2)c1Cl,.,?,.,.,.,.
CCC(=O)c1cc(F)c(N2CCN(C(=O)c3ccco3)CC2)cc1C,29µM,.,.,.,?,.
COc1ccc(Oc2nc(C)cc(C)c2C#N)cc1,.,.,.,.,.,.
Cc1nnc(N2CCN(c3ccccc3F)CC2)c2c1nnn2Cc1ccccc1,16.4µM,/,.,?,?,/
CC(=O)N1CCN(c2ccc(NC(=O)c3cccc(Cl)c3Cl)cc2)CC1,.,?,.,/,.,.
Cc1c(NC(=O)c2cc([N+](=O)[O-])ccc2N2CCOCC2)cccc1-c1nc2ccccc2o1,26µM,/,.,.,?,/
O=C1CC(c2ccc3ccccc3c2)NN1 (configuration not stated),?,.,.,.,26µM,.
Cc1c(Cl)cccc1NC(=O)CSc1ncnc2c1cnn2CCO,.,.,.,.,.,.
CCN(CC)c1ccc(/C=C/C(=O)C2C(=O)C=C(C)OC2=O)cc1 (configuration not stated),?,.,.,/,.,.
SMILES,DT40 TDP1 no CPT,DRD3 antagonist,DRD3 agonist,ClpP mod,TDP1 cell CPT,IL-1B inflam inh
Cc1ccc(NC(=O)CSc2nn(-c3ccccc3)c(=S)s2)cc1S(=O)(=O)N(C)C,5.17µM,-62.8,.,.,5.17µM,.
CCc1cnc2c(c1SCC(=O)Nc1ccc(C)cc1C)c(=O)n(C)c(=O)n2C,.,/,.,.,.,/
O=C(Cn1cncn1)c1ccccc1Br,.,.,.,.,.,.
CCN(CC)S(=O)(=O)c1ccc(N2CCOCC2)c(NC(=O)c2cc(=O)[nH]c3ccccc23)c1,.,.,.,/,.,.
COc1ccc(/C=N/Nc2nc3ccccc3s2)cc1O,?,.,.,.,.,-87
CC1CCN(C(=O)CSc2nnc(CNC(=O)c3ccc(F)cc3)o2)CC1,.,.,.,.,.,.
O=C(Nc1ccc(Oc2cccc(C(F)(F)F)c2)nc1)c1ccco1,12µM,.,.,.,.,.
COc1ccc(Cc2c(-c3cccc(Br)c3)nc3ccc(Cl)cn23)c(C)c1,?,.,.,.,.,.
O=C(CP(=O)(c1ccccc1)c1ccccc1)Nc1cccc(CP(=O)(c2ccccc2)c2ccccc2)c1,23.1µM,.,.,.,?,?
CCOc1ccccc1C(=O)NCC(=O)NCC(c1ccco1)N1CCCCC1 (configuration not stated),.,.,.,/,.,.
N#Cc1c(-n2ncnc2-c2ccc(Br)cc2)sc2c1CCCCC2,?,/,.,.,?,/
O=C(CCCOc1ccc(Cl)cc1Cl)Nc1ccc(O)cc1C(=O)O,.,.,.,/,.,.
Cc1cccc(C)c1NC(=O)CN1CCc2ccccc2C1,16.4µM,?,.,.,10.3µM,.
Cc1csc2nc(COc3ccccc3NC(=O)c3ccc(C(C)(C)C)cc3)cc(=O)n12,?,/,.,.,?,/
Cc1cccc(C)c1-n1nnnc1C1(C)CCC(=O)N1Cc1cccs1 (configuration not stated),?,.,.,.,.,.
Cc1ccc(-c2noc(CSc3nnc(CCc4ccccc4)n3-c3ccccc3)n2)cc1,16.4µM,?,.,.,16.4µM,.
COc1ccc(C2=NN(C(=O)CSc3ncccn3)C(c3cccc(OC)c3OC)C2)cc1 (configuration not stated),?,.,.,/,?,.
O=C(CCS(=O)(=O)c1cc2c(cc1Cl)NC(=O)CO2)NCc1ccccc1,.,.,.,.,?,.
CCCCN(C(=O)c1ccc(S(=O)(=O)N2CCCC2)cc1)C1CCS(=O)(=O)C1 (configuration not stated),.,.,.,.,.,.
CCC1CN(C)C2Cc3c([nH]c4ccccc34)C(=O)CC1C2C(=O)OC (configuration not stated),.,.,.,.,23µM,.
FC(F)(F)c1cccc(Sc2nc(-c3ccccc3)nnc2C(F)(F)F)c1,12µM,-61,.,.,8.2µM,-118
Cc1ccc(O)c2ncccc12,4.7µM,/,.,/,?,/
CCCc1ccc(C(=O)NNc2cc(Cl)ccc2Cl)cc1,23.1µM,.,.,.,?,?
Cn1cnnc1SCc1ccc(C(=O)N=Nc2c(O)n(C)c3ccccc23)cc1,?,.,.,.,?,-55
C/C(=N\NC(=O)c1ccn(C)n1)c1ccc(NC(=O)C2CCCC2)cc1,18µM,.,.,.,.,.
Cc1noc(C)c1-c1ccc(C(=O)N2CCN(C)CC2)c2occc12,.,.,.,.,?,.

# Assay outcomes deposited in PubChem by National Center for Advancing Translational Sciences (NCATS).
